According to PubChem BioAssay (NCATS):
Unmarked numbers belong to inactive results. Inconclusive results are not listed. The source made the active and inactive calls. Unless noted, calls come from the whole dose curve; as a rule, active = well fitted curve in either direction with a large enough effect (not every such curve was filed as active); inconclusive = small, poorly fitted or top-dose-only effect, or another doubt; inactive = flat fitted curve, though single readings scatter.

Experiments:
[1] = biological target: Lysosomal acid glucosylceramidase (Homo sapiens) (UniProt P04062); test: Glucocerebrosidase-p2 (AID 348; in the data active = potency below about 10 µM; note: potency is the fitted concentration of half-maximal effect); conditions: purified GBA, blue fluorogenic substrate, 40 min
Outline: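 Normal human glucocerebrosidase (0.2 nM) with blue fluorogenic substrate (80 uM final) in citrate/phosphate pH 5.9 with 10mM sodium taurocholate, 0.01% tween-20; 40 min RT, NaOH/glycine stop; fluorescence Ex 365/Em 440; AC50 from a titration from 0.6 nM upwards.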

[2] = AP1 Signaling Pathway (AID 357); conditions: ME-180 AP-1-bla reporter, EGF-induced, beta-lactamase ratio, 5 h; at 7.69 µM (top of the series) unless noted;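 note: ME-180 reporter cells stimulated with EGF at its EC50 level; % is set by controls: 0 for no effect and ±100 for the full control effect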
Outline: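 First, ME-180 AP-1-bla cells were cultured overnight at 37 °C in low-serum Opti-MEM. Next, titrated compounds with EC50 EGF were incubated 5 hours. Finally, CCF4 was added for 2.5 hours and the 460/530 nm ratio recorded.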

[3] = biological target: Cytochrome P450 1A2 (Homo sapiens) (UniProt P05177); test: p450-cyp1a2 (AID 410; calls by dose curve; note: potency is the fitted concentration of half-maximal effect;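 for activity change, negative = inhibition: -100% = full effect of reference inhibitor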); conditions: recombinant CYP1A2, luciferin-ME demethylation, luminescence; series mostly up to 57 µM
Outline: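 Read-out is luminescence from luciferin produced by CYP1A2 demethylation of Luciferin-ME (100uM, at Km). Detection reagent stopped the 60 min NADPH-dependent reaction; signals were normalized to 57 uM furafylline.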

[4] = Stat Signaling Pathway (AID 446); conditions: ME-180 SIE beta-lactamase reporter, IL-6 stimulated, 5 h; at 7.69 µM (top of the series) unless noted;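 note: ME-180 cervical cancer cells given 40 pM IL-6 alongside compound; SIE-controlled beta-lactamase reporter measured as 460/530 nm FRET emission ratio; % is set by controls: 0 for no effect and ±100 for the full control effect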
Outline: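 Overnight-plated ME-180 cells bearing a STAT Inducible Element beta-lactamase reporter; 5 h co-exposure to compound and 40 pM IL-6; values normalized to 300 pM IL-6 and 125 nM JAK inhibitor controls.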

[5] = biological target: Glucocorticoid receptor (Homo sapiens) (UniProt P04150); test: GR-EFC Redistribution (AID 451; calls by dose curve; note: potency is the fitted concentration of half-maximal effect); conditions: CHO-K1 GR-EFC translocation, beta-gal luminescence, 2 h
Outline: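 CHO-K1 cells expressing nuclear EA and GR-ED fragments of b-gal; compounds titrated up to 46 uM final, 2 h at 37 C. GR nuclear translocation read as complemented b-gal luminescence after 1 h RT detection.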

[6] = biological target: Mitogen-activated protein kinase 10 (Mus musculus) (UniProt Q61831); test: JNK3 AlphaScreen Assay (AID 530); conditions: JNK3 lysate, c-Jun phosphorylation; series mostly up to 57.1 µM;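 note: kinase came from lysate of stimulated human HepG2 cells; signal reports phosphorylation of biotinylated GST-cJun 1-79 at Ser73 with 10 µM ATP; % is set by controls: 0 for no effect and ±100 for the full control effect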
Outline: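 HepG2 lysate (IL-1b/TNFa pre-activated) + biotin-GST-cJun 1-79 + anti-pSer73 cJun; cpd titration, 15 min RT; ATP 10 uM start; Tris pH 7.6, MgCl2, DTT, vanadate; beads in EDTA buffer; AlphaScreen.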

[7] = biological target: 3',5'-cyclic-AMP phosphodiesterase 4B (Homo sapiens) (UniProt Q07343); test: qHTS Assay for Inhibitors of PDE-IV (AID 607; active = well fitted activation curve with a large enough effect in the main read-out, with a control signal flat, not every such curve was filed as active; note: % of control where 0% means no effect); conditions: HEK293 ACTOne CNG channel cells, membrane potential fluorescence; series mostly up to 22.9 µM
Outline: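 Live HEK293 cells with a modified cyclic nucleotide-gated (CNG) channel report intracellular cAMP via membrane-potential dye fluorescence (ex 535/em 590 nm). Endogenous PDE-IV was targeted. Compounds were tested at up to 22.9 uM final; RO 20-1724 100 uM served as control.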

[8] = Primary qHTS for small molecule stabilizers of the endoplasmic reticulum resident proteome: Secreted ER Calcium Modulated Protein (SERCaMP) assay (AID 1508630; active = well fitted curve in the direction sought with a large enough effect; an effect the other way counts as inactive or inconclusive; note: % is set by controls: 0 for no effect and ±100 for the full control effect); conditions: SH-SY5Y GLuc-SERCaMP (Gaussia luciferase released on ER calcium loss) secretion, thapsigargin, luminescence; series mostly up to 38.4 µM
Outline: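 The SH-SY5Y reporter protocol was run at 3 concentrations up to 38.3 uM (primary) or 11 concentrations (follow-up): 16 h compound, 100 nM thapsigargin for 4 h, then extracellular luciferase luminescence.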

[9] = biological target: Cytochrome P450 3A4 (Homo sapiens) (UniProt P08684); test: qHTS Assay for Activators of Cytochrome P450 3A4 (AID 885; active = well fitted curve in the direction sought with a large enough effect; an effect the other way counts as inactive or inconclusive; note: nearly all actives have a fitted effect of over 65% in size); conditions: recombinant CYP3A4, Luciferin-PPXE luminescence, 60 min; series mostly up to 57.1 µM
Outline: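 Using 20nM recombinant human CYP3A4 in potassium phosphate (200mM), substrate Luciferin-PPXE at 25uM, luminescent luciferin detection followed a 60-min RT NADPH reaction; data scaled to 57 uM ketoconazole.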

[10] = NFAT Signaling Pathway (AID 444); conditions: Jurkat NFAT-bla M1, carbachol, beta-lactamase ratio, 5 h; at 7.69 µM (top of the series) unless noted
Outline: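 Jurkat cells with NFAT-driven β-lactamase reporter and co-expressed M1 receptor, stimulated with carbachol (final 1 uM, ~EC50), compound titration, 5 h at 37 °C. CCF4 loaded 1 h at RT; 460/530 nm ratio gave %activity and AC50.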

[11] = biological target: Glucocorticoid receptor (Homo sapiens) (UniProt P04150); test: GR-GFP Redistribution (AID 450;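 active = compounds whose dose series gives a full or clear partial fitted curve of increased nuclear translocation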; note: potency is the fitted concentration of half-maximal effect); conditions: U2OS GR-GFP nuclear translocation, laser cytometry, 2 h
[12] = Confirmation and Secondary Assay for Modulators of Hemoglobin Beta Chain Splicing at IVS2 654 locus (AID 910; active = well fitted curve in the direction sought with a large enough effect; an effect the other way counts as inactive or inconclusive;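 note: HeLa cells stably carrying EGFP split by mutant beta-globin IVS2-654 intron; % of control where 0% means no effect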); conditions: HeLa EGFP-654 splicing reporter, GFP fluorescence, 48 h; series mostly up to 38.3 µM
Outline: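 HeLa cells stably expressing EGFP interrupted by β-globin IVS2-654 intron, seeded overnight in Opti-MEM/2% FCS, then treated 2 days at 37 °C. Restored splicing read as total peak GFP intensity per well by laser scanning cytometry (488 nm excitation, 500–520 nm emission); 500 nM antisense PNA as control.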

[13] = Confirmation and Secondary Assay for Modulators of Hemoglobin Beta Chain Splicing at IVS2 705 locus (AID 930; active = well fitted curve in the direction sought with a large enough effect; an effect the other way counts as inactive or inconclusive;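 note: HeLa cells stably expressing the EGFP-705 splicing reporter; GFP fluorescence per well restored by corrected splicing of the IVS2-705 intron in EGFP; % of control where 0% means no effect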); conditions: HeLa EGFP-705 splicing reporter, GFP fluorescence, 48 h; series mostly up to 38.3 µM
Outline: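 HeLa IVS2-705 EGFP reporter cells, 500/well, compound 2 d at 37C; correct splicing yields fluorescent EGFP. Control: 500 nM antisense PNA. Read-out: total peak GFP intensity.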

[14] = biological target: Ubiquitin carboxyl-terminal hydrolase 1 (Homo sapiens) (UniProt O94782); test: Inhibitors of USP1/UAF1: Pilot qHTS (AID 504865; active = well fitted curve in the direction sought with a large enough effect; an effect the other way counts as inactive or inconclusive;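 note: rhodamine fluorescence freed from ubiquitin-rhodamine substrate followed over time; top concentration of the series differs between compounds; % is set by controls: 0 for no effect and ±100 for the full control effect; nearly all actives have a fitted effect of over 35% in size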); conditions: purified USP1/UAF1, Ub-rhodamine cleavage fluorescence; series mostly up to 54.9 µM
Outline: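 USP1/UAF1 complex (1nM) preincubated with compound 15 min at room temperature, then Ub-Rho substrate (150nM final) added. Fluorescence read kinetically at 480/540 nm, 6 reads every 60 seconds. Buffer: 50mM HEPES pH 7.8, 0.5mM EDTA, 0.1 mg/ml BSA, 1mM TCEP, 0.01% Tween-20.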

[15] = biological target: Cytochrome P450 3A4 (Homo sapiens) (UniProt P08684); test: qHTS Assay for Inhibitors and Substrates of Cytochrome P450 3A4 (AID 884; active = well fitted curve in the direction sought with a large enough effect; an effect the other way counts as inactive or inconclusive; note: potency is the fitted concentration of half-maximal effect; nearly all actives have a fitted effect of over 50% in size); conditions: recombinant CYP3A4, Luciferin-PPXE luminescence; series mostly up to 57.1 µM
Outline: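 Luminescent readout of luciferin produced by CYP3A4 (20 nM) dealkylation of Luciferin-PPXE, 25 uM (its KM). NADPH-driven reaction ran 60 min at RT after 10 min compound preincubation; data scaled to 57 uM ketoconazole as 100% inhibition.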

[16] = biological target: Cytochrome P450 2C19 (Homo sapiens) (UniProt P33261); test: qHTS Assay for Inhibitors and Substrates of Cytochrome P450 2C19 (AID 899; active = well fitted curve in the direction sought with a large enough effect; an effect the other way counts as inactive or inconclusive; note: nearly all actives have a fitted effect of over 60% in size; note: potency is the fitted concentration of half-maximal effect); conditions: recombinant CYP2C19, luciferin-H EGE luminescence; series mostly up to 57.1 µM
Outline: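 Signal comes from luciferase acting on luciferin released by CYP2C19-mediated hydroxylation of Luciferin-H EGE, 10uM (KM). Assay mix: 5nM enzyme, 50mM KPO4; 60 min at 37C with NADPH regeneration. Data normalized against 57uM ketoconazole.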

[17] = qHTS Assay for Identification of Small Molecule Agonists for Hypoxia Response Element Signaling Pathway (AID 914; active = well fitted activation curve with a large enough effect in the signal ratio, with a control signal flat, not every such curve was filed as active; the % refers to the signal ratio; note: potency is the fitted concentration of half-maximal effect); conditions: ME-180 (cervical carcinoma) HRE-bla reporter, beta-lactamase ratio, CoCl2, 17 h; activation: hits give high values
Outline: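 HRE-bla ME-180 assay for agonist-like enhancement of an EC50 CoCl2 stimulus: 17 h at 37 degrees Celsius, CCF4 for 2.5 h, ratiometric 460/530 nm signal converted to %Activity and fitted to AC50.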

Sequence of Glucocorticoid receptor (Homo sapiens) (P04150 whole entry, looked up, the tested form may be a part): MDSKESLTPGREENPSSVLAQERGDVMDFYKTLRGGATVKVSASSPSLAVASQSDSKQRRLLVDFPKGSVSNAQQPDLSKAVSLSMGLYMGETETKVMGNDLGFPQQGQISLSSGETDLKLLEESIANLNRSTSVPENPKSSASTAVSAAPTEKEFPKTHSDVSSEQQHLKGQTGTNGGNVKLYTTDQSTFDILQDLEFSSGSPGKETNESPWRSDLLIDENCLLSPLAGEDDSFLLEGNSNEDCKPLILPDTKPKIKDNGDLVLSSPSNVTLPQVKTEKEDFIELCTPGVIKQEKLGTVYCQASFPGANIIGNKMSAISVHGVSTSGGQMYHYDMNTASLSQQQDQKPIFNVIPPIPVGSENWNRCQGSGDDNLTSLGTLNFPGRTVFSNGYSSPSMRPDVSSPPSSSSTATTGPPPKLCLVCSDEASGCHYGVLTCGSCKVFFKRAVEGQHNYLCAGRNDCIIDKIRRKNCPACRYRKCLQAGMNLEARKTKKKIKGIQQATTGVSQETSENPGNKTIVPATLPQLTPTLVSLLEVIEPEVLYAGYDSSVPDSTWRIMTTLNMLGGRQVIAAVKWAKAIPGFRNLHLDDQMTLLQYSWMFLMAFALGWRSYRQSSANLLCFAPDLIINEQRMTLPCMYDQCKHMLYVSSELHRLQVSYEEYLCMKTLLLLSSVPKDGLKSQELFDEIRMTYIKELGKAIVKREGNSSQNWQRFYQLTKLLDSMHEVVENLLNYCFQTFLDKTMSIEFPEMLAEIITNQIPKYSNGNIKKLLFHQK
Sequence of Cytochrome P450 3A4 (Homo sapiens) (P08684 whole entry, looked up): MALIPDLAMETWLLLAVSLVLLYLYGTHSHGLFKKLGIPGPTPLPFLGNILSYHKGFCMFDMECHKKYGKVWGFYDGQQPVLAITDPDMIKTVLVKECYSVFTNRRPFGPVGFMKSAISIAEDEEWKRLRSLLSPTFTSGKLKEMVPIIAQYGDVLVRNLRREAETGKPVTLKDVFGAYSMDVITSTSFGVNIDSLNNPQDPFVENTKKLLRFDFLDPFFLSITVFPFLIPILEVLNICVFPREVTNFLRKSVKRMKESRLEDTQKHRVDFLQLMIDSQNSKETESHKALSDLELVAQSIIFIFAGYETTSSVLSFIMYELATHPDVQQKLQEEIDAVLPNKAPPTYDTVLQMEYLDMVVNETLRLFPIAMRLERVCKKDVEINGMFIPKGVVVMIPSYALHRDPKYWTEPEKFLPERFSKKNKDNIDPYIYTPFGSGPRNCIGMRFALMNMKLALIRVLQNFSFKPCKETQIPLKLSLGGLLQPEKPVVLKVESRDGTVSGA
Sequence of Lysosomal acid glucosylceramidase (Homo sapiens) (P04062 whole entry, looked up): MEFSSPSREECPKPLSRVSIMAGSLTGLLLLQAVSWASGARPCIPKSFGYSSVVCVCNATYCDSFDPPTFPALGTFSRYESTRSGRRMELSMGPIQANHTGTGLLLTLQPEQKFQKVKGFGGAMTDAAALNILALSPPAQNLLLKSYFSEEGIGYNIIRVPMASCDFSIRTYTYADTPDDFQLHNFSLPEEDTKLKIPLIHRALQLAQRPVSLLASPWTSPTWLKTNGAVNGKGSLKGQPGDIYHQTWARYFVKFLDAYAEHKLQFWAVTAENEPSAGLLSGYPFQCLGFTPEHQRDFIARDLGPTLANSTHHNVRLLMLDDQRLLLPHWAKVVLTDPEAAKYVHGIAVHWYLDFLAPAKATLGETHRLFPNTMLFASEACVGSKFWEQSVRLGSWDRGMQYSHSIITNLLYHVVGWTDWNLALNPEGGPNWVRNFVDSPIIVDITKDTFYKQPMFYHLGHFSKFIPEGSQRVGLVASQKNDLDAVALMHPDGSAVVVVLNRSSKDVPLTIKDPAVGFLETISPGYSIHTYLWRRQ
Sequence of 3',5'-cyclic-AMP phosphodiesterase 4B (Homo sapiens) (Q07343 whole entry, looked up): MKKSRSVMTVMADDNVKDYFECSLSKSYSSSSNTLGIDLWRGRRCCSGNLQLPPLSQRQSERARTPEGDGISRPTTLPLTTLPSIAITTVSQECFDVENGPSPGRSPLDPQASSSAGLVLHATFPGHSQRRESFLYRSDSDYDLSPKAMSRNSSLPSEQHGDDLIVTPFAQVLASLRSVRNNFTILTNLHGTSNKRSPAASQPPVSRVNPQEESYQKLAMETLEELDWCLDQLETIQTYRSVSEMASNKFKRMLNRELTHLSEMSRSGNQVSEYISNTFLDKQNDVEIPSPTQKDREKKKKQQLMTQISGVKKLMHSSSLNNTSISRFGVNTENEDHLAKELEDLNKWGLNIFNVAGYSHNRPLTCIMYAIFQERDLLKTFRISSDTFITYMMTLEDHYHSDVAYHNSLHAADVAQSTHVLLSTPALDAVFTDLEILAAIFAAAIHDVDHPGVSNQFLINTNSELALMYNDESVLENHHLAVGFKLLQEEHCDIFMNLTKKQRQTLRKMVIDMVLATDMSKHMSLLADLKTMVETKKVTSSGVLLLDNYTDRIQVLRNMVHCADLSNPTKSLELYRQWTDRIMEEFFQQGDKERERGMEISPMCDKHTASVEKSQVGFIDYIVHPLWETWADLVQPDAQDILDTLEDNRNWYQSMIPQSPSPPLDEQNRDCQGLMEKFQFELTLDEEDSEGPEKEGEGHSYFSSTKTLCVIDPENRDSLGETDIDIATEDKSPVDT
Sequence of Cytochrome P450 1A2 (Homo sapiens) (P05177 whole entry, looked up): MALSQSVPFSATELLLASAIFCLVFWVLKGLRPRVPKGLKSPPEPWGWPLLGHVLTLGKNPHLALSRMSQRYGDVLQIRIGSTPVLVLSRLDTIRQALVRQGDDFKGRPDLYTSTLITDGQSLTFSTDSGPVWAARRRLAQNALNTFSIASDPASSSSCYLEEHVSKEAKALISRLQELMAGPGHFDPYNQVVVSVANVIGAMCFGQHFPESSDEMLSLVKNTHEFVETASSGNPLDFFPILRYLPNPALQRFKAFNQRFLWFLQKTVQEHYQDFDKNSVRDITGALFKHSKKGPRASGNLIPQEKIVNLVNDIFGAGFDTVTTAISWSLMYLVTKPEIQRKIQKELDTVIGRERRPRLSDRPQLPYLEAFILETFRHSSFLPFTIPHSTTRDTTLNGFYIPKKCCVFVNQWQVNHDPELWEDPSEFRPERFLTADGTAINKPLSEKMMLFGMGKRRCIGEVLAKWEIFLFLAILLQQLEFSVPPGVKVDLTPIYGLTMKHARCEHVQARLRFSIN
Sequence of Cytochrome P450 2C19 (Homo sapiens) (P33261 whole entry, looked up): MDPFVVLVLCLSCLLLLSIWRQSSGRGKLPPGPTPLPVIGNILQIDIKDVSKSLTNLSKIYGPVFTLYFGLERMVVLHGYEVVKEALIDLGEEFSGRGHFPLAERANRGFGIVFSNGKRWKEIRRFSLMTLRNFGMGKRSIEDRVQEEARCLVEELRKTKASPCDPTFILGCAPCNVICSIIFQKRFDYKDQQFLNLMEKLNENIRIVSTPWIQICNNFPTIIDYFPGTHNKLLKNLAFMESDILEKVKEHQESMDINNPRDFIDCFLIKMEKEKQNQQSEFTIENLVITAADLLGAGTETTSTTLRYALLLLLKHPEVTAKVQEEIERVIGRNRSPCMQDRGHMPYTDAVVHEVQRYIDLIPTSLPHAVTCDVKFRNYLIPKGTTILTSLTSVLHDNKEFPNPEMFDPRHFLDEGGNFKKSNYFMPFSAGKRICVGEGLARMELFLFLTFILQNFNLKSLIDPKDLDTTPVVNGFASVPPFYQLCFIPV
Sequence of Ubiquitin carboxyl-terminal hydrolase 1 (Homo sapiens) (O94782 whole entry, looked up): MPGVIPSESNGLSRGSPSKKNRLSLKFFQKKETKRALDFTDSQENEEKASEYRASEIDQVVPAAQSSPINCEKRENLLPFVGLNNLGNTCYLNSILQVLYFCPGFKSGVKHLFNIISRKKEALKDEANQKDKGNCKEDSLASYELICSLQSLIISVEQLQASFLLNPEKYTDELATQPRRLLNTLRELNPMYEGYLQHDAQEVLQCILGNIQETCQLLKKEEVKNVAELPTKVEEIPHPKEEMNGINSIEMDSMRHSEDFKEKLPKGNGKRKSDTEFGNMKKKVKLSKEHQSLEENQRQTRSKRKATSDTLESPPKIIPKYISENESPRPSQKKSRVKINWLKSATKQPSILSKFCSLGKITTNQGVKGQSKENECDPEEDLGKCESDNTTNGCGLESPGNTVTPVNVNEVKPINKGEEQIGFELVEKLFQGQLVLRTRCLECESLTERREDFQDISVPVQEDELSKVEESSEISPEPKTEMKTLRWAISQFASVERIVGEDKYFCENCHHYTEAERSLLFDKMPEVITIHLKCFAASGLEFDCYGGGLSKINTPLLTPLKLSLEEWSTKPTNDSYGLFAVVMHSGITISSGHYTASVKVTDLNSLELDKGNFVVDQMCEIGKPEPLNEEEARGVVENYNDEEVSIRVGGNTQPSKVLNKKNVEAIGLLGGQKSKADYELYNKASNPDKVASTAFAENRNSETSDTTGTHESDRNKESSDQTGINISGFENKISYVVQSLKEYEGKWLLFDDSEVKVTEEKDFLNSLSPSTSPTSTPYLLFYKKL

Row | Compound | Potency [1] [µM] | activity change, negative = inhibition [2] [%] | Potency [3] | activity, negative = inhibition [4] [%] | Potency [5] [µM] | Potency [6] | Potency [7] | outcome [8] | Potency [9] | activity change, negative = inhibition [10] [%] | Potency [11] [µM] | Potency [12] | outcome [13] | Potency [14] | Potency [15] | Potency [16] | Potency [17]
1 | O=C(c1csnn1)N1CCC2(CC1)CCN(c1ccccn1)CC2 | > 11.4 | 15.4 | 25.1 µM (active) | 4.86 | > 46 | inactive | inactive | inactive |  |  |  |  |  |  |  |  | 
2 | N#Cc1cccc(NC(=O)N2CCCC3(CCN(C(=O)c4cccc(F)c4)CC3)C2)c1 | > 11.4 | -6.98 | 12.6 µM (active) | -4.33 | > 46 | inactive | inactive | inactive | inactive |  |  |  |  |  |  |  | 
3 | FC(F)(F)c1ccccc1-c1cncnc1NCCc1cnc[nH]1 | > 11.4 | -1.69 | 6.31 µM (active) |  | > 46 | inactive | inactive | inactive |  | -20 | > 46 | inactive | inactive | inactive |  |  | 
4 | COc1ccc(C(=O)N2CCC[C@@]3(CCN(c4cccc(-c5ccccc5)c4)C3)C2)cc1 | > 11.4 | 8.11 | 12.6 µM (active) | -9.84 | > 46 |  |  | inactive | inactive | -15.1 |  |  |  |  | 3.16 µM (active) | 7.94 µM (active) | 
5 | O=S(=O)(c1ccccc1)N1CCC2(CCCN(Cc3nccs3)C2)CC1 | > 11.4 | -17.2 | inactive | -1.51 | > 46 | inactive | inactive | inactive | inactive |  |  |  |  |  | 3.16 µM (active) | inactive | 
6 | COCCn1c(=O)c(-c2cn(C)c3ccccc23)nc2cnc(Oc3ccccc3)nc21 | > 11.4 | 26.2 | 10 µM (active) |  | > 46 |  | inactive | inactive | inactive | 19.4 | > 9.22 |  |  |  | 3.16 µM (active) |  | 3.16 µM (active)
7 | O=C(c1cnccn1)N1CCC2(CCCN(c3ccc(-c4ccccc4)cc3)C2)CC1 | > 11.4 | -27.9 | 25.1 µM (active) |  | > 46 | inactive | inactive | inactive |  | -14.8 |  |  |  |  |  |  | 
